From PubChem BioAssay (NCI)
“And” between values parts separate entries of the source, which are not always exact repeats. Equal entries are not always repeated. About 83,000 compounds went through this panel and 20% of them were active in at least one assay; those are over-represented in the sample as a whole.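 Compound tested at a single concentration for 48 hours in 96-well plates; a percent growth value below 10 was scored as active.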 The source made the active and inactive calls.

tested on: HCT-15 colon; assay: NCI-60 one-dose screen, 48 h (100 = growth as untreated, 0 = no growth, -100 = all killed); settings: 10 µM unless noted
Experimental: Growth inhibition of the HCT-15 human tumor cell line is measured as a screen for anti-cancer activity. Cells are grown in 96 well plates and exposed to the test compound for 48 hours. Compounds are tested at a single concentration, which is 10^-5 M for most compounds. The reported endpoint is percent growth (GI% or GIPRCNT), where numbers from 0 - 100% represent growth inhibition, and numbers from -100% - 0 represent cell death. For example, a value of 40 represents 60% growth inhibition. A value of 0 means no net growth occurred over the course of the experiment. A value of -40 indicates 40% of cells at the beginning of the experiment died by the end of the experiment. A value of -100 means all cells are dead at the end of the experiment.
NCI-60 Human Tumor Cell Lines Screen was performed using the standard one-dose NCI protocol, which is described in more detail at https://dtp.cancer.gov/discovery_development/nci-60/default.htm.
Compounds with GIPRCNT values below 10 were considered active. Activity score was based on GIPRCNT using the following formula: […]
Score is 0 for GIPRCNT values of 100 or above, 50 for GIPRCNT values of 0, and 100 for GIPRCNT values of -100.

Structure (SMILES) | growth
CCOc1ccc(/C=C\C(=O)O)cc1 | 105% (inactive)
CCOP(=O)(OCC)/C(C#N)=C/c1c(C)[nH]c2ccccc12 | 108% (inactive)
O=C1CCC(=O)N1CC1CC2CCC1C2 (stereo not given) | 107% (inactive) and 104% (inactive)
Cc1cc2nc3ccc(=[N+](C)C)cc-3sc2cc1N | 8.48% (active) and 7.46% (active)
O=C(O)C1CSCN1 (stereo not given) | 109% (inactive) and 96.3% (inactive)
CC1(C)CC(=O)NC1=O | 110% (inactive)
O=C(c1ccccc1)C1(Br)CCCCC1 | 99.1% (inactive)
O=C(O)c1c2c(nc3ccccc13)Cc1ccccc1-2 | 103% (inactive)
O=COCCCc1ccccc1 | 107% (inactive)
C/C=C/C(=O)OCCCCCCCCCCCC | 123% (inactive)
Cc1nc2c(=O)[nH]c(=S)[nH]c2[nH]c1=O | 105% (inactive) and 104% (inactive)
NCCSSC/C=C\CSSCCN | 102% (inactive)
CC(C)(C)OC(=O)CC1(O)CCCCC1 | 105% (inactive)
CC1CC(O)CC(C)(C)C1.CC1CC(O)CC(C)(C)C1.CC1CC(O)CC(C)(C)C1.CC1CC(O)CC(C)(C)C1.[Ti] (stereo not given) | 110% (inactive)
CC(=O)Oc1cc(C(C)C)c(OCCN(C)C)cc1C | 105% (inactive) and 104% (inactive)
O=C(O)c1cccc(Br)c1 | 108% (inactive) and 102% (inactive)
COc1ccc(C(=O)C(O)c2ccc(OC)cc2)cc1 (stereo not given) | 110% (inactive) and 107% (inactive)
N#Cc1ccc(/C=C/C(=O)c2ccccc2)cc1 | 49.6% (inactive) and 82.3% (inactive)
CC(=O)C[n+]1ccccc1Sc1ccc(Cl)cc1 | 93.3% (inactive)
COc1ccccc1OCC(O)CO (stereo not given) | 95.1% (inactive) and 105% (inactive)

Structure (SMILES) | growth
COc1ccc(CCN=Cc2ccc(Cl)cc2)cc1OC | 106% (inactive)
O=C(O)c1cc(=O)[nH]c(=O)[nH]1 | 102% (inactive) and 97.9% (inactive)
CCOC(=O)c1csc(N)n1 | 101% (inactive) and 100% (inactive)
NC(=O)Cc1nc(O)cc(=O)[nH]1 | 96.9% (inactive)
O=C(NC(CSSCC(NC(=O)OCc1ccccc1)C(=O)O)C(=O)O)OCc1ccccc1 (stereo not given) | 90.9% (inactive) and 98.4% (inactive)
CC(C)(C)OC(=O)c1ccc(NCc2cc(O)ccc2O)cc1 | -30.1% (active)
Nc1nc(N)c2cc(S(=O)(=O)c3ccccc3)ccc2n1 | 27.9% (inactive) and 25.6% (inactive)
CNc1ccc(Cl)cc1S(=O)(=O)c1ccccc1[N+](=O)[O-] | 105% (inactive) and 91.3% (inactive)
Cn1c(-c2ccccc2)cc(=O)cc1-c1ccccc1 | 22.7% (inactive)
CC1=CC(=O)C=CC1=Nc1ccc(N(C)C)cc1 | 96.8% (inactive) and 32.4% (inactive)
CCOC(=O)C1=C(C)NC(C)=C(C(=O)OCC)C1 | 108% (inactive) and 90.8% (inactive)
O=C1c2ccccc2C(c2ccccc2)C1c1ccccc1 (stereo not given) | 71.8% (inactive)
CC(C)(C)C1CCC(=NO)CC1 (stereo not given) | 106% (inactive)
COc1ccc(/C=N/NC(N)=S)cc1 | 106% (inactive)
CCN(CC)CCO/N=C1\CC(c2ccc(OC)c(OC)c2)Oc2ccccc21 (stereo not given) | 88.6% (inactive)
O=C(O)Cc1cc(=O)[nH]n(-c2ccccc2)c1=O | 107% (inactive)
COc1cc2c(cc1O)C(=O)CCCC2 | 95.3% (inactive)
CN(C)CC(CN(C)C)C(O)c1ccccc1 (stereo not given) | 99.3% (inactive)
CCOC(=O)NC(N)=O | 105% (inactive) and 98% (inactive)
O=C1c2ccccc2CN1c1ccccc1 | 107% (inactive)
